Measurements taken from ChEMBL document CHEMBL3988442, “University of Dundee, Small-Polar-MMV Screening Library” (2021).

Columns and labels:
[1] = molecular target: T1, Aspartate--tRNA(Asp/Asn) ligase (Mycobacterium tuberculosis (strain ATCC 25618 / H37Rv)) (UniProt P9WFW3); assay: Assay for Asp RNA synthetase-1 from Mycobacterium tuberculosis; assay type: functional; set-up: scale not given: direction of the effect not stated beside the values; conditions: 30 µM; further: in the data most compounds retested in dose-response had high values
T1 sequence (whole entry): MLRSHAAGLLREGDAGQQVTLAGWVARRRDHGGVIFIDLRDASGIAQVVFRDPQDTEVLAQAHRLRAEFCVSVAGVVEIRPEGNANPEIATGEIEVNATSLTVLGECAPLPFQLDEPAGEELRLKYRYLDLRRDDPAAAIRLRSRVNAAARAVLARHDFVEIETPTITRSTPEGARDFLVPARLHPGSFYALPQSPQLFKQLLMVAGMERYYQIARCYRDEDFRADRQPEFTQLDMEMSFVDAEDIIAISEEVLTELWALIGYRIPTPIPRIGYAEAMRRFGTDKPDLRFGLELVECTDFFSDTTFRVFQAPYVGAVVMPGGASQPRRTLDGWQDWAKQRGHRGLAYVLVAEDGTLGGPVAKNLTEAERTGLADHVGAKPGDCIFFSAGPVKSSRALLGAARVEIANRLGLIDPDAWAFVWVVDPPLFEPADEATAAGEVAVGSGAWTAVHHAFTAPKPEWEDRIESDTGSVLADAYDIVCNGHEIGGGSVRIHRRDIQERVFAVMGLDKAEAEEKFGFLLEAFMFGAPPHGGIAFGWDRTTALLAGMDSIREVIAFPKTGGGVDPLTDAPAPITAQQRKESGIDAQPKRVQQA

[2] = molecular target: Shiga toxin 2 (Escherichia coli O157:H7) (UniProt P09385+P09386); assay: E. coli 0.157:H7 Shiga Toxin SOP - stx2 screening assay; assay type: functional; set-up: scale not given: direction of the effect not stated beside the values; conditions: 30 µM

Row | Structure (SMILES) | Percent Effect [1] [%] | Percent Effect [2] [%]
1 | c1cncc(COCC2CN(Cc3ccco3)Cc3ccnn3C2)c1 (configuration not stated) | 1.51 | -12.8
2 | CCN(C)c1ncnc2c1CCN(C(=O)c1ccno1)CC2 | 7.02 | -5.46
3 | Cn1c(C2CC2)nc2c1CCN(CCS(=O)(=O)c1ccccc1)C2 | -5.83 | 6.27
4 | COc1c(CNCc2ccc(C(=O)N(C)C)cc2)c(C)nn1C | 2.9 | -13.9
5 | Cn1cc(C2CCCN2C(=O)CCCOCc2ccccc2)cn1 (configuration not stated) | -6.77 | -16.1
6 | Cc1cnn(CC2CCCN2Cc2nnc(Cc3ccccc3)o2)c1 (configuration not stated) | -0.062 | 20
7 | Cc1cc(C(=O)N2CCCC(c3noc(C)n3)C2)[nH]n1 (configuration not stated) | -4.2 | -22.4
8 | O=C(NCC1CC1)N1CCN(Cc2ccc3c(c2)OCCO3)CC1 | 0.365 | 16.2
9 | Cn1cc(CN2CCCn3cnc(CN4CCCC4=O)c3C2)cn1 | 2.39 | -3.11
10 | O=C(c1cnccn1)N1CCN(Cc2ccncc2)c2ncccc2C1 | 0.815 | -1.31
11 | CNC(=O)[C@@]12CCCN(c3ncccn3)[C@@H]1CN(C(=O)NC(C)C)C2 | 1.62 | -25.1
12 | CN(C)C(=O)C1CCCN1CCCNC(=O)c1ccccc1F (configuration not stated) | 7.07 | -18.5
13 | CS(=O)(=O)CCNC(=O)C1(c2cccc(Cl)c2)CCCCC1 | 1.2 | -20.3
14 | CCc1n[nH]c(C2CN(C(=O)Cn3ccccc3=O)CCO2)n1 (configuration not stated) | 0.8 | -58
15 | Cc1ccc(CNC(=O)NCc2csc(C)n2)cn1 | -3.34 | -8.48
16 | CC(C)(C)CC(=O)N1CC[C@@H]2[C@H](CC1)N(S(C)(=O)=O)CCS2(=O)=O | -2.83 | -21.6
17 | CN(C)c1ccccc1C(=O)N1C[C@@H](CN2CCCCC2)[C@@H](CO)C1 | -5.26 | 17.7
18 | COC[C@@]12CCO[C@@H]1CCN(Cc1ccccc1F)C2 | 0.843 | -24.5
19 | CCCS(=O)(=O)N1CCOCC2(CCN(c3ccccn3)C2)C1 (configuration not stated) | -2.85 | -23.9
20 | O=C(CN1CCC(c2ccnn2CCO)CC1)NCc1cccs1 | -1.91 | -10
21 | COc1cc(CN(C)C(=O)Nc2cc(C)on2)ccc1SC | 2.27 | -8.55
22 | Cn1ccnc1CN1CCCCC1Cn1cccn1 (configuration not stated) | 2.66 | 11.2
23 | CS(=O)(=O)NC1CCN(C(=O)NCCNc2ccccn2)CC1 | 3.96 | 19.1
24 | O=C(c1cccc(CNCC2CNc3ccnn3C2)c1)N1CCCC1 (configuration not stated) | -1.15 | -3.83
25 | O=C(Nc1ccc(F)cc1)N1C[C@H]2C[C@H](C(=O)N3CCOCC3)[C@@H](C1)O2 | 0.452 | -11.7
26 | CNc1nc(CNC(=O)Nc2cccc(F)c2C)cs1 | -2.59 | 17.1

Row | Structure (SMILES) | Percent Effect [1] [%] | Percent Effect [2] [%]
27 | C[C@@H]1C(=O)NC[C@H]2CN(CCc3ccccc3)C[C@H]21 | 4.21 | -4.99
28 | Cc1n[nH]c(C)c1C1COCCN1C(=O)c1cc(Cl)c[nH]1 (configuration not stated) | 2.63 | -24.9
29 | CCn1c(N)nc2cc(C(=O)NCc3ccccc3Cl)cnc21 | 6.55 | -1.88
30 | O=c1c(-c2ccnc(NC3CCOCC3)n2)cnc2sc(Cl)cn12 | -3.81 | -50
31 | CCn1cc(CN(C)S(=O)(=O)c2ccc(NC(C)=O)cc2)cn1 | 2.64 | -65.2
32 | O=C(c1csc(Br)c1)N1CCCC(n2ccnc2)C1 (configuration not stated) | -1.27 | -53.5
33 | CC(CN1CCOCC1)NC(=O)NCc1ccc(Cl)s1 (configuration not stated) | 2.25 | -2.94
34 | CC(C)Oc1cccc(C(O)CNC(=O)CCc2ccncc2)c1 (configuration not stated) | -1.28 | -21.1
35 | Cc1ccc(Oc2ccc(NC(=O)NCC3CCOC3)cn2)cc1C (configuration not stated) | 0.322 | -6.2
36 | CC(Cc1ccco1)NC(=O)Nc1cnn(CC(N)=O)c1 (configuration not stated) | 2.29 | -8.5
37 | CC(C)c1nc(C2CCCN2CC(=O)N2CCNC2=O)no1 (configuration not stated) | 1.61 | -10.5
38 | CC(C)N1CCCC2(CCN(C(=O)CCCn3ccnc3)C2)C1=O (configuration not stated) | -5.64 | 15.9
39 | Cc1nccn1-c1cc(CNC(=O)C(C)(C)C)ccn1 | 10.6 | -3.04
40 | CCC1CCCCCN1C(=O)c1nnc2ccccc2c1N (configuration not stated) | -3.53 | -2.87
41 | CC(C)n1ccnc1C1CCN(C(=O)C2COc3ccccc3O2)CC1 (configuration not stated) | -1.53 | 13.2
42 | Cc1nc(C(=O)N2CCC(Nc3cccnn3)CC2)cs1 | -7.35 | -19.2
43 | O=C(Nc1ccccc1OC(F)F)C1=NN(c2ccccc2)C(=O)CN1 | 9.31 | -3.57
44 | O=C(c1ccc[nH]1)N1C[C@H]2CC[C@@H]1CN(c1ncccn1)C2 | -4.31 | -5.71
45 | Cc1nc(C)n(CC2CN(c3ncccn3)Cc3nccn3C2)n1 (configuration not stated) | -0.127 | 11.6
46 | COCCN1C[C@@H]2CN(Cc3cccc(F)c3)CCC[C@]2(C(=O)O)C1 | 6.95 | -10.4
47 | CC(=O)Nc1nc(C2CCN(C(C)=O)CC2)cs1 | -1.69 | -0.268
48 | CN(C(=O)c1ccccc1Cl)C1CCN(c2ccccn2)CC1 | 5.42 | 19.1
49 | Cc1csc(N2CCN(C(=O)CCc3nccs3)CC2)n1 | 2.49 | 7.79
50 | CCc1nc(CN2CCN(C(=O)c3cnccn3)CC2)cs1 | -2.04 | -21.2
51 | COCCCN1CCCN(C(C)C(=O)Nc2cccc(I)c2)CC1 (configuration not stated) | 0.0704 | -31.1
